Laboratory results from PubChem BioAssay (NCI).
Compounds without any hit were thinned out: in the full panel of roughly 83,000, 20% have a hit.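 Negative percent growth values reflect cell death: -40 means 40% of the cells present at the start died, and -100 means all died.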 A number with no mark means an inactive call. The source made the active and inactive calls.

Each compound was assayed on UACC-62 melanoma (assay: NCI-60 one-dose screen, 48 h (100 = growth as untreated, 0 = no growth, -100 = all killed)). Conditions: 10 µM unless noted.
Protocol: Growth inhibition of the UACC-62 human tumor cell line is measured as a screen for anti-cancer activity. Cells are grown in 96 well plates and exposed to the test compound for 48 hours. Compounds are tested at a single concentration, which is 10^-5 M for most compounds. The reported endpoint is percent growth (GI% or GIPRCNT), where numbers from 0 - 100% represent growth inhibition, and numbers from -100% - 0 represent cell death. For example, a value of 40 represents 60% growth inhibition. A value of 0 means no net growth occurred over the course of the experiment. A value of -40 indicates 40% of cells at the beginning of the experiment died by the end of the experiment. A value of -100 means all cells are dead at the end of the experiment.
NCI-60 Human Tumor Cell Lines Screen was performed using the standard one-dose NCI protocol, which is described in more detail at https://dtp.cancer.gov/discovery_development/nci-60/default.htm.
Compounds with GIPRCNT values below 10 were considered active. Activity score was based on GIPRCNT using the following formula: […]
Score is 0 for GIPRCNT values of 100 or above, 50 for GIPRCNT values of 0, and 100 for GIPRCNT values of -100.
`COc1ccc(-c2nnc(SCc3ccc(O)c4ncccc34)o2)cc1` gave a growth of 42.8%. In the case of `COC[C@@]1(C)CC[C@]2(C)CC[C@]3(C)C(=CC[C@@H]4[C@@]5(C)CCCNC(C)(C)[C@@H]5CC[C@]43C)C2C1` (stereo not given in full), the growth is reported as 64.5%. `Oc1ccccc1-c1nnc(SCc2ccc(O)c3ncccc23)o1` showed a growth of 30.2%. Compound `CCN(CC)CCN1C(=O)c2c(c3c4cccnc4[nH]c3c3ccc4ccccc4c23)C1=O` has a growth of 69.2%. `NCCN1CCN(c2nc(-c3ccccc3)nc3nc(-c4ccccc4)oc23)CC1` showed a growth of 101%. Work on `O=C(Cn1cc(CN2C(=O)c3ccc([N+](=O)[O-])cc3C2=O)nn1)Nc1ccc(F)cc1Cl` yielded a growth of 92.3%. `CN1CCN(c2ccc(C(=O)/C=C/c3ccc(Cl)c(C(F)(F)F)c3)cc2)CC1` showed a growth of 75.4%. For `CN1CCN(c2ccc3c(C(N)=O)c(NC(=O)c4ccc(C(C)(C)C)cc4)sc3c2)CC1`, the growth was 99.5%. With `CCCC(=O)NC(c1cccnc1)c1cc(Cl)c2cccnc2c1O` (stereo not given) the growth was 23.8%. In the case of `Oc1ccc(-c2nnc(SCc3ccc(O)c4ncccc34)n2-c2ccccc2)cc1`, the growth is reported as -4.05% (active). `CCOC(=O)Nc1ccc(-c2nc(-c3cccc(O)c3)c(-c3ccnc(Br)c3)[nH]2)cc1` was tested, and the growth was 24.3%. With `O=[N+]([O-])c1ccc(-c2nnc(SCc3ccc(O)c4ncccc34)n2-c2ccccc2)cc1` the growth was 27.7%. With `O=S(=O)(Nc1ccc(I)c(Cl)c1)c1ccc(-c2cnc(C3CC3)o2)cc1` the growth was 31.2%. In the case of `CCNCCCn1c2c(c3cc(OC)c(OC)cc3c1=O)C(=O)c1cc(OC)cnc1-2`, the growth is reported as 5.63% (active). With `CC1(C)CC[C@]2(C(=O)N3CCCNCC3)CC[C@]3(C)C(=CC[C@@H]4[C@@]5(C)CCC(=O)C(C)(C)[C@@H]5CC[C@]43C)[C@H]2C1` the growth was 89.6%. `O=C1c2c(c3c4cccnc4[nH]c3c3ccc4ccccc4c23)C(=O)N1CCN1CCNCC1` showed a growth of 79.6%. Work on `COc1ccc(-c2nn(-c3ccccc3)cc2/C=C/C(=O)c2ccc(NC(=O)CCCCCCC(=O)NO)cc2)cc1` yielded a growth of 94.9%. Compound `C=CCn1c(SCC(=O)Nc2cccc(C(=O)/C=C/c3ccc(Cl)cc3)c2)nc2ccccc2c1=O` has a growth of 72.2%. With `O=C1c2c(c3c4cc(Br)ccc4[nH]c3c3ccc4ccccc4c23)C(=O)N1CCN1CCCCC1` the growth was 59.5%. Compound `COc1cc(C(=O)c2cc(C(C)=O)c3c4ccccc4ccn23)cc(OC)c1OC` has a growth of 38%. `C/C=C/C=C1\C[C@H]2CO[C@H](O2)C1=O` showed a growth of 89.5%. `CCOC(=O)Nc1cccc(-n2cnc3cc(-c4ccc(O)cc4)ccc32)c1` showed a growth of 35.8%. `Cc1cc(=O)n2nc(-c3c[nH]c4ccccc34)sc2n1` was tested, and the growth was 92%. `O=C1c2cc(Br)ccc2-n2c1nc1cc(Br)ccc1c2=O` was tested, and the growth was 85.7%. With `O=C(CN1CCN(c2cc(=O)n(-c3ccccc3)c3ccccc23)CC1)Nc1ccc([N+](=O)[O-])cc1` the growth was 63.4%. In the case of `COc1ccc(NC(=O)Cn2cc(CN3C(=O)c4ccc([N+](=O)[O-])cc4C3=O)nn2)cc1`, the growth is reported as 91.3%. Work on `CN1C(=O)N(C)C2C1NN=c1s/c(=C\c3ccccn3)c(=O)n12` (stereo not given) yielded a growth of 90.6%. Compound `C#C[C@]1(O)CC[C@H]2[C@@H]3CC=C4c5sc(-c6cccc(F)c6)nc5CC[C@]4(C)[C@H]3CC[C@@]21C` has a growth of 74.9%. With `COc1ccc(-c2cc(-c3ccc(Cl)cc3)nc3nc(N)nn23)cc1` the growth was 92.8%. For `Fc1ccccc1/C=C(/C1=NCCN1)n1cnc2ccccc21`, the growth was 94.9%. In the case of `CC1=CC(=O)CC(C)(C)[C@@]1(O)/C=C/C(C)=C\C(=O)O`, the growth is reported as -56.9% (active). `CS(=O)(=O)c1nccc(-c2c(-c3ccc(F)c(OCc4ccccc4)c3)nc3sccn23)n1` showed a growth of 87%. `N#C/C(=C\c1ccc2ccccc2c1)C(=O)Nc1sc2c(c1C#N)CCC2` gave a growth of 90.3%. In the case of `C#C[C@]1(O)CC[C@H]2[C@@H]3CC=C4c5sc(Nc6ccncc6)nc5CC[C@]4(C)[C@H]3CC[C@@]21C`, the growth is reported as -22.8% (active). `COc1cc2c3c(n(CCCN4CCC[C@H]4C(N)=O)c(=O)c2cc1OC)-c1cc2c(cc1C3=O)OCO2` was tested, and the growth was -43.5% (active). In the case of `CCC(C)[C@H]1OC(=O)[C@H](C(C)C)N(C)C(=O)[C@@H](C(C)C)OC(=O)[C@H](C(C)C)N(C)C(=O)[C@@H](C(C)CC)OC(=O)[C@H](C(C)C)N(C)C1=O` (stereo not given in full), the growth is reported as 6.11% (active). Compound `Cc1ccc(NC(=O)c2ccc(CN3CCN(C)CC3)c(I)c2)cc1Oc1ccc(-c2[nH]nc3ncnc(N)c23)cc1` has a growth of 85%. For `Cc1ccc(-n2cc(/C=C/C(=O)c3ccc(S(C)(=O)=O)cc3)c(-c3ccc(S(C)(=O)=O)cc3)n2)cc1`, the growth was 78.1%. `NS(=O)(=O)Oc1ccc2nc(Nc3ccc(F)c(F)c3)ccc2c1` gave a growth of 85.5%. Work on `CCc1ccc(NC(=O)N[C@@H](Cc2cc(F)cc(F)c2)C(=O)N[C@@H]2C(=O)N3CCC[C@H]3C(=O)N3CCO[C@H](C)[C@H]3C(=O)N[C@@H](CO)C(=O)N3C[C@H](C)C[C@H]3C(=O)O[C@H]2C)c(F)c1` yielded a growth of 26.3%.
